Source: PubChem
ADAM10 inh: inhibits human ADAM10; O14672; recombinant ADAM10, EDANS/DABCYL FRET peptide cleavage, 3 h; inhibition, % at 7 µM; 0.62% of 370,000 active; AID 720582;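 active = inhibition above a per-campaign cutoff equal to the mean of compounds falling between control-based bounds plus 3 SD, cut at about 20% in these data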;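 also: 0% = DMSO wells while the 100% control is not disclosed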
Target sequence (O14672 214-748 limits assumed): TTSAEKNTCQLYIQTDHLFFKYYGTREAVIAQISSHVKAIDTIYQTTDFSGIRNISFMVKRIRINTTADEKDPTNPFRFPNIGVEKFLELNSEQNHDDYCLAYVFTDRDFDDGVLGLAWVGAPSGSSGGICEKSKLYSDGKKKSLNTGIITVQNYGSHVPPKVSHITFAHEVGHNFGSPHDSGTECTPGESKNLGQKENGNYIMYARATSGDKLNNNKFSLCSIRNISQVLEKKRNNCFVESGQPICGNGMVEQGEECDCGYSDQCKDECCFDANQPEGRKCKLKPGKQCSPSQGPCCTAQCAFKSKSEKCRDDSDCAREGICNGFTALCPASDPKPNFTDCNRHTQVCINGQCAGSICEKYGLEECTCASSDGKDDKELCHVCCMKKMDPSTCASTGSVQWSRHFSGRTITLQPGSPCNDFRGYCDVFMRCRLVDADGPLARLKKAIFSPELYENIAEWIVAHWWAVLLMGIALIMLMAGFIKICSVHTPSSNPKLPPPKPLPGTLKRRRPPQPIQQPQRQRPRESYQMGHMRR
PLC-gamma1 inh: PLC-gamma1 (human) inhibition, primary screen | P19174 | purified PLC-gamma1, fluorogenic substrate, fluorescence | inhibition, % at 12.2 µM | 0.84% of 370,000 active; in the data active = inhibition above about 9.5%
KLK7 zymogen act: proKLK7 (human) activation, primary screen; P49862; purified proKLK7, EDANS-DABCYL substrate fluorescence; 100% is mature enzyme control, 0% vehicle; activation, % at 7 µM; 0.9% of 370,000 active; AID 652039;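 active = activation above the mean of all tested compounds plus 3 SD, computed per campaign excluding outliers beyond control limits, cut at about 13% in these data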
PLCb3 inh: inhibitors of human phospholipase C beta3; AID 720704; Purified PLC-beta3, fluorogenic substrate, fluorescence; 0.18% of 370,000 active; inhibition, % at 12.2 µM; Q01970;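 also: 0% = median of compound wells on plate and 100% = full blocker control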
ADAM17 inh: ADAM17 inhibition, QFRET primary screen | P78536 | recombinant ADAM17, EDANS/DABCYL FRET peptide cleavage | inhibition, % at 6.95 µM | 0.83% of 370,000 active | AID 720648;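 active = inhibition above the mean of compounds lying between control limits plus 3 SD, set per campaign, cut at about 8.5% in these data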;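 also: 0% = DMSO-only wells as the low control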
ADAM10 confirm: human ADAM10 inhibition, confirmation; 1% of 2,100 active; ADAM10 QFRET peptide cleavage, EDANS fluorescence; inhibition, % at 6.95 µM; shares compounds with ADAM10 inh; AID 743208;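 active = inhibition above about 20% chosen separately for each screening run, limit read from the data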;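 also: 0% = DMSO wells and 100% = marimastat wells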
ADAM17 counter: ADAM17 inhibition, counter-screen for ADAM10 exosite hits. shares compounds with ADAM10 inh. ADAM17 QFRET peptide cleavage, EDANS fluorescence. inhibition, % at 6.95 µM. 0.5% of 2,100 active. AID 743214;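 active = mean triplicate inhibition above the solvent-only control wells' mean plus 3 SD, cut at about 12% in these data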;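 also: 0% = DMSO wells and 100% = marimastat wells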
ADAM10 ctr: inhibits human ADAM10 in ADAM17 exosite counter-screen; shares compounds with ADAM17 inh; inhibition, % at 6.95 µM; AID 743256; recombinant ADAM10, EDANS/DABCYL FRET peptide cleavage, 3 h; 47% of 2,900 active;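 active = mean inhibition over the triplicate runs exceeds the activity threshold set in the earlier primary screen, cut at about 20% in these data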;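 also: 0% = DMSO wells and 100% = marimastat wells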
ADAM17 confirm: confirmation of inhibitors of human ADAM17 | shares compounds with ADAM17 inh | recombinant ADAM17, EDANS/DABCYL QFRET peptide cleavage | inhibition, % at 6.95 µM | 65% of 2,900 active | AID 743257;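 active = mean inhibition across replicates above the hit cutoff set in the primary screen, cut at about 8.5% in these data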;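 also: 0% = DMSO wells and 100% = marimastat wells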
PLCg1 ctr: PLC-gamma1 inhibition, counter-screen for PLC-beta3 hits | inhibition, % at 12.3 µM | purified PLC-gamma1, fluorogenic substrate, fluorescence | 3.1% of 3,300 active | shares compounds with PLC-gamma1 inh; in the data active = inhibition above about 9.5%
PLCb3 confirm: confirmation of human PLC-beta3 inhibitors. purified PLC-beta3, fluorogenic substrate fluorescence. shares compounds with PLC-gamma1 inh. inhibition, % at 12.3 µM. 1% of 3,300 active
* marks the source's active call; other numbers are inactive results; x = no result given. Only some compounds are listed: those with a hit (about 2.9% of all), similar ones and a draw of the others. Rule as the data show it, unless noted: active = inhibition above about 11%; inactive = the rest.

SMILES | ADAM10 inh | PLC-gamma1 inh | KLK7 zymogen act | PLCb3 inh | ADAM17 inh | ADAM10 confirm | ADAM17 counter | ADAM10 ctr | ADAM17 confirm | PLCg1 ctr | PLCb3 confirm
Cc1ccc(Cn2nnc3c(=O)[nH]c(C4CCN(S(=O)(=O)c5ccc(F)cc5)CC4)nc32)cc1 | 21* | 9.8* | 0 | 0 | 6 | 1 | 1 | x | x | -3 | -3
CCc1ccc(/C=c2\s/c(=C\C(=O)C(C)(C)C)[nH]c2=O)cc1 | 33* | -15 | -1 | -11 | 17* | 11 | 5 | 20* | 17* | x | x
Cc1ccc(Cn2nnc3c(=O)[nH]c(C4CCN(S(=O)(=O)c5cc(C)ccc5C)CC4)nc32)cc1 | 43* | 12* | 1 | 3 | 15* | 5 | 3 | 25* | 11* | 6 | 4
O=C(O)c1ccccc1/C=N/NC(=S)NC1CCCCC1 | 23* | 11* | 0 | 7 | 2 | 4 | 1 | x | x | -9 | -4
C[C@@H]1CCCCO[C@@H](CN(C)S(=O)(=O)c2ccccc2)[C@@H](C)CN([C@H](C)CO)C(=O)c2cc(NS(=O)(=O)c3ccc(F)cc3)ccc2O1 | 27* | 17* | 0 | 8 | 17* | 4 | 0 | 28* | 15* | -2 | -6
CC(C)(C)OC(=O)NCCCC[C@H](NC(=O)c1[nH]cnc1C(=O)N[C@@H](Cc1ccccc1)C(=O)OC(C)(C)C)C(=O)OC(C)(C)C | 1 | 5 | 0 | 3 | 1 | x | x | x | x | x | x
O=c1c2c3c(sc2n2cnnc2n1Cc1ccccc1)CN(Cc1ccccc1)CC3 | -53 | -36 | -1 | -40 | -13 | x | x | x | x | x | x
COc1cc(NS(=O)(=O)c2ccc(NC(=S)NC(=O)c3sc4ccccc4c3Cl)cc2)ncn1 | 2 | -5 | -1 | -4 | -3 | x | x | x | x | x | x
OC(c1cccc(Cl)c1)c1ncc(-c2cccc(C(F)(F)F)c2)[nH]1 (stereo unspecified) | 29* | 2 | 0 | 2 | 9.2* | 2 | 1 | 23* | 14* | x | x
O=C(NC1(C(F)(F)F)NC(=O)N(Cc2cccnc2)C1=O)c1ccc(F)cc1 (stereo unspecified) | 1 | -2 | 0 | 3 | -3 | x | x | x | x | x | x
CC1CCCC(C)N1/N=C/c1cccc([N+](=O)[O-])c1 (stereo unspecified) | 1 | 1 | 0 | 0 | -2 | x | x | x | x | x | x
CC(C)C1S/C(=N/N=C/c2cccs2)NC1=O (stereo unspecified) | 29* | 13* | 0 | 11 | 9.4* | 1 | 0 | 8 | 5 | -2 | -3
CNc1ccc(C=C2C=Cc3ccccc32)cc1 | 41* | 11* | -1 | 7 | 13* | 6 | 1 | 46* | 18* | x | x
COc1cccc(NC(=O)C(Sc2nnc(-c3ccncc3)n2-c2ccc(Cl)cc2)c2ccccc2)c1 (stereo unspecified) | 38* | 11* | 0 | 4 | 14* | 9 | 3 | 30* | 16* | 0 | -1
O=C(NCc1cccs1)C1CCN(S(=O)(=O)c2cccs2)CC1 | 10 | 0 | 0 | -2 | -2 | x | x | x | x | x | x
O=C(CN1CCN(S(=O)(=O)c2ccc(Br)cc2)CC1)Nc1ccc2c(c1)OCO2 | 21* | 10.0* | 0 | 0 | 1 | 0 | 0 | x | x | -3 | -3
O=C(O)COc1ccccc1/C=N/NC(=O)CSc1nc2ccccc2s1 | -7 | -1 | 1 | -10 | -4 | x | x | x | x | x | x
Cc1ccccc1/C=c1\s/c(=C\C(=O)C(C)(C)C)[nH]c1=O | 15 | -10 | -1 | -3 | 8 | x | x | x | x | x | x
O=C(CCSc1ccccc1Cl)Nc1cccc([N+](=O)[O-])c1 | 29* | 11* | 0 | 9 | 12* | 2 | 0 | 24* | 12* | 6 | 6
Cc1cc(/C=C2\SC(=S)NC2=O)c(C)[nH]1 | -3 | 1 | 0 | -14 | 1 | x | x | x | x | x | x
CC(C)(C)c1ccc(S(=O)(=O)Nc2ccc(C(O)(C(F)(F)F)C(F)(F)F)cc2)cc1 | 62* | 13* | 0 | 6 | 27* | 3 | 1 | 54* | 31* | -3 | -8
CC(=O)c1c(C)nn(CC(O)Cn2c3c(c4cc(C)ccc42)CCCC3=O)c1C (stereo unspecified) | -125 | -231 | -4 | -291 | -36 | x | x | x | x | x | x
O=C1C=C(c2ccc3ncccc3c2)C[C@@H](c2ccc(Cl)cc2)C1 | 20* | 11* | 0 | 0 | 5 | 2 | 0 | x | x | 0 | -1
Cc1cccc(C(O)c2ncc(-c3cccc(C(F)(F)F)c3)[nH]2)c1C (stereo unspecified) | 22* | 8 | 1 | 9 | 15* | 2 | 0 | 5 | 7 | x | x
Cc1ccc(S(=O)(=O)N2C[C@H]3n4c(=O)ccc(=O)n4C[C@H](OC(=O)NCc4ccccc4)[C@@]3(O)C2)cc1 | -13 | 1 | 1 | 5 | -6 | x | x | x | x | x | x
SMILES | ADAM10 inh | PLC-gamma1 inh | KLK7 zymogen act | PLCb3 inh | ADAM17 inh | ADAM10 confirm | ADAM17 counter | ADAM10 ctr | ADAM17 confirm | PLCg1 ctr | PLCb3 confirm
ClCc1nnc(-c2ccccc2)o1 | -18 | -5 | -2 | -4 | -10 | x | x | x | x | x | x
Cc1ccc(S(=O)(=O)c2cccc(S(=O)(=O)N3CCCC3)c2)cc1S(=O)(=O)N1CCCC1 | 29* | 9.9* | 1 | 14* | 17* | -1 | 0 | 17 | 8 | -1 | 0
CCC(C(=O)NCCCN1CC(C)CC(C)C1)n1nc(C)c2sc3ccccc3c2c1=O (stereo unspecified) | -19 | 2 | 1 | -9 | -4 | x | x | x | x | x | x
CC(=O)NC12CC3CC(C1)CC(C(=O)N(C)CC(=O)Nc1ccccc1Cl)(C3)C2 | 0 | 4 | 0 | 0 | 1 | x | x | x | x | x | x
O=C(Nc1cc(S(=O)(=O)N2CCCCC2)ccc1N1CCOCC1)c1cc(=O)[nH]c2ccccc12 | 0 | -9 | 0 | 3 | -2 | x | x | x | x | x | x
O=C(Nc1ccccc1)Nc1cc(OCC(F)(F)F)cc(OCC(F)(F)F)c1 | 31* | 0 | 0 | 1 | 15* | 9 | 2 | 28* | 17* | x | x
S=C(NC1CC1)SCc1ccco1 | -8 | 5 | -1 | -17 | -7 | x | x | x | x | x | x
